Measured values taken from ChEMBL document CHEMBL3988442, “University of Dundee, Small-Polar-MMV Screening Library” (2021).
The whole screen tested about 48,000 compounds, of which about 13,000 (27%) showed an effect of 50% or more. The list shows a part of the results.

System: Wolbachia pipientis
Test: Anti-Wolbachia Cell-Based Screen
Format: functional
Design: scale not given: in the data most compounds retested in dose-response had high values
Settings: 5 µM

Row | Compound | Percent Effect
1 | CN(C)S(=O)(=O)N1CCCC(c2nccn2Cc2cccnc2)C1 (stereo unspecified) | -1.241%
2 | CCCn1nnnc1CSc1nccn1CC | -2.029%
3 | Cc1nn(C)c(C)c1CC(=O)N1CCC(N(C)c2cccnn2)CC1 | -21.95%
4 | Cc1cc(C)n(-c2nc(C(=O)NCCS(=O)(=O)N3CCCCC3)cs2)n1 | 95.89%
5 | Cn1/c(=N/C(=O)CSCC(=O)Nc2nccs2)sc2ccccc21 | -2.902%
6 | N#Cc1cccnc1NCc1cccc(C(=O)NCC2CCCCO2)c1 (stereo unspecified) | -17.65%
7 | CNC(=O)c1cccnc1NCc1ccc(Cn2ccnc2)cc1 | -15.36%
8 | Cc1ccc2[nH]c(CNC(=O)C3CC4(CCNCC4)CN3C)nc2c1C (stereo unspecified) | 105.7%
9 | Cn1ccnc1-c1nccn1-c1cccc(CN2CCCC2)c1 | -8.491%
10 | CN(C)C(=O)c1cccc(CCNS(C)(=O)=O)c1 | -0.05313%
11 | CC(C)c1nc(CN2CCOC(Cn3cncn3)C2)cs1 (stereo unspecified) | 78.62%
12 | COCCCNC(=O)CN(C)C(=O)c1cc(C)ccc1O | -8.655%
13 | CCc1cc(N(C)Cc2[nH]nc3c2CCC3)nc(N2CCOCC2)n1 | 17.45%
14 | NC(=O)CSc1ccccc1NCc1nc(Cc2ccccc2)no1 | -16.37%
15 | CN(C)C(=O)c1nc(-c2ccc(S(C)(=O)=O)cc2)c2cnccn12 | 107.6%
16 | CN1CCN(C(=O)NCCc2ccc(F)cc2)[C@H]2CS(=O)(=O)C[C@H]21 | 8.781%
17 | O=C(c1cccnc1N1CCOC(c2ccc(Cl)cc2)C1)N1CCCC1 (stereo unspecified) | 19.68%
18 | COc1c(CNCCC(=O)Nc2cccc(C)n2)c(C(C)C)nn1C | -41.29%
19 | CN1CC[C@]2(CN(CC3CCOCC3)C[C@H]2c2ccccc2)C1=O.O=C(O)C(F)(F)F | 123.3%
20 | CN(CCC(F)(F)F)c1nc2ccccc2c(=O)[nH]1 | -5.931%
21 | COc1ccc(-c2c[nH]c([C@@H]3COCCN3)n2)cc1 | -8.862%
22 | Cc1cc(N2CCCC2c2cnccn2)ncn1 (stereo unspecified) | -8.281%
23 | CCN1CCO[C@@H]2CN(C(=O)NCc3ccccc3)CC[C@@H]2C1 | 91.66%
24 | CN1CCN(CC2CC2)C(=O)C12CCN(c1nccs1)CC2 | -15.71%
25 | Cc1cc(C)cc(CN2C[C@@H]3OCCN(S(=O)(=O)N(C)C)[C@@H]3C2)c1 | -1.729%
26 | COCCCN1CC2(CCCN(c3ncnc4[nH]cnc34)C2)CCC1=O (stereo unspecified) | -3.857%

Row | Compound | Percent Effect
27 | CCc1cnc(CN(C(C)=O)C2CCN(CCc3cnn(C)c3)C2)o1 (stereo unspecified) | 11.37%
28 | Nc1cnc(-c2ccc(F)cc2Cl)cn1 | 2.9%
29 | Cc1csc(CN2CCC[C@]3(C[C@@H](OCC4CC4)CO3)C2)n1.O=C(O)C(F)(F)F | 105.3%
30 | COc1cccc(CN2CCC3(CCN(C(=O)C4CC=CC4)CC3)C2)c1.O=C(O)C(F)(F)F | 2.015%
31 | CCC(C)NC(=O)c1cccc(CNC(=O)CC(F)(F)F)c1 (stereo unspecified) | 4.521%
32 | CN(C)C[C@H]1OC[C@@H]2CCN(S(=O)(=O)c3ccccc3)C[C@@H]21.O=C(O)C(F)(F)F | -5.753%
33 | COc1cc(C#N)ccc1OCC(=O)N(C1CC1)C(C)c1ccco1 (stereo unspecified) | -6.369%
34 | Cc1nn(C)c(C)c1CCC(=O)Nc1cn(C)c(=O)n(C)c1=O | -11.84%
35 | Cc1nc(CCN)cc(N2CCOc3ccc(Cl)cc3C2)n1 | 10.69%
36 | COc1cccc(CN2CCC(c3cc(O)nc(C)n3)C2)c1.O=C(O)CC(O)(CC(=O)O)C(=O)O (stereo unspecified) | -8.452%
37 | COc1cccc(COCC(=O)N2CCCC2Cn2cccn2)c1 (stereo unspecified) | 116%
38 | Cc1csc(C2(NCc3nc(-c4ccco4)oc3C)CCCC2)n1 | 21.68%
39 | Cc1cc(CN2CCCC(NS(C)(=O)=O)C2)ccc1-n1cncn1 (stereo unspecified) | 11.85%
40 | COCc1ccc(C(=O)N2CCN(CC=C(C)C)[C@@H]3CS(=O)(=O)C[C@@H]32)o1 | -1.241%
41 | Cc1csc(C2CCCN(C(=O)c3cnc[nH]3)C2)n1 (stereo unspecified) | -6.546%
42 | Cc1nc(-c2ccc(S(=O)(=O)N3CCSC3)cc2)co1 | -2.878%
43 | COCC1CC2(CCN(Cc3ccc(OC)cc3)CC2)CN1C(C)C.O=C(O)C(F)(F)F.O=C(O)C(F)(F)F (stereo unspecified) | -13.29%
44 | CCC(C)N1Cc2c(C(=O)N3CCOCC3)nn(C)c2C1.O=C(O)C(F)(F)F (stereo unspecified) | 101.3%
45 | CNc1cc(C)nc(N2CCC3(CC2)[C@H](O)C[C@@H]3OCCN(C)C)n1 | -28.04%
46 | O=C(CCCOCc1ccccc1)N1CCCC1c1ccccn1 (stereo unspecified) | -5.136%
47 | COc1cc(C(=O)NCC2CCCO2)nc2c(C)cc(F)cc12 (stereo unspecified) | 102.3%
48 | CC(=O)N1CCN(C(=O)CNc2c(C)cccc2OC(F)F)CC1 | -9.064%
49 | CC(C)CC(=O)N1CC(=O)c2sc(Nc3ccc(F)cc3)nc2C1 | 97.08%
50 | CC(C)NC(=O)NC[C@H]1OC[C@@H](NCc2ccncc2)[C@@H]1O | 2.532%
51 | Cc1cccc(CN2CCN(C(=O)[C@@H]3CSCN3C)CC2)c1 | 0.2793%
52 | COCCOCCNC(=O)c1ccc(N2CCC(C)=N2)cc1 | -11.91%

Row | Compound | Percent Effect
53 | CN(C)C(=O)CN1CCc2ncnc(C3CC3)c2CC1 | 106.4%
54 | COc1c(CNCC(c2cccc(F)c2)N(C)C)c(C(C)C)nn1C (stereo unspecified) | 10%
55 | O=C(CCN1CCCO1)N1CC[C@@H](c2ccc3ccccc3c2)[C@H](O)C1 | 7.888%
56 | CCN1CCOCC2(CCCN(c3nncs3)C2)C1 (stereo unspecified) | -9.534%
57 | COc1cccc2c1OCC(CNC(=O)COCC(F)(F)C(F)F)C2 (stereo unspecified) | -0.4399%
58 | COc1ccc(CN2C[C@@H]3CN(CCO)C[C@@H]3C2=O)cc1 | -4.847%
59 | COC(=O)c1ccc2c(-c3ccnc(N[C@@H](C)CO)n3)c[nH]c2c1 | 96.47%
60 | O=C(C1CCCCC1)N1C[C@@H]2CCN(c3cnccn3)C[C@@H]2C1.O=C(O)C(F)(F)F | 86.55%
61 | O[C@H]1[C@H](n2cc(-c3cncnc3)nn2)c2ccccc2C12CCNCC2 | -31.96%
62 | Cc1ccc2[nH]c(CO[C@H]3CN(C(=O)C4CC4)C[C@H]3F)nc2c1 | -10.96%
63 | CC(=O)NCc1nccnc1C1CCN(C(=O)c2cc[nH]n2)CC1 | 109%
64 | CC(O)CN1CCC(CNCc2cn(-c3ccccc3)nn2)CC1 (stereo unspecified) | 3.471%
65 | Cc1nccn1-c1cccc(C2CCCN(C(=O)c3cc[nH]n3)C2)n1 (stereo unspecified) | 5.97%
66 | CCN(CC)S(=O)(=O)N1C[C@@H]2CC[C@H](C1)N(Cc1cscn1)C2=O | -30.66%
67 | CNS(=O)(=O)CCCN1CCN(C(C)c2cccnc2)CC1 (stereo unspecified) | 7.44%
68 | CC(C)(C)c1n[nH]cc1CNC1CCC(O)CC1 (stereo unspecified) | 81.49%
69 | CCOC[C@@H]1CC[C@H]2[C@H](CCN2C(=O)c2cnccn2)O1 | 112.7%
70 | CCCc1noc(CN2CCCC2c2c(C)nn(C)c2OC)n1 (stereo unspecified) | -3.307%
71 | COc1cccc(N2CCN(Cc3ccc(NC(C)=O)cc3)CC2=O)c1 | -1.185%
72 | Cc1c[nH]c(C2COCCN2C(=O)CCc2c(C)n[nH]c2C)n1 (stereo unspecified) | 111%
73 | CC(C)N1CCc2[nH]nc(C(=O)N3CCN(C)CC3)c2C1.O=C(O)C(F)(F)F.O=C(O)C(F)(F)F.O=C(O)C(F)(F)F | -19.75%
74 | Cc1ccc(C)c(N2CCN(CC3(O)CCNC3)CC2)c1 (stereo unspecified) | -4.262%
75 | Cc1ccc(-c2nnc(CN3CCOC(Cn4cccn4)C3)o2)cc1 (stereo unspecified) | -8.169%
76 | CNS(=O)(=O)Cc1cccc(CNc2ccc(Cl)cn2)c1 | 7.116%
77 | CCc1cc(O)n2nc(C3CCN(C(=O)c4cccnc4)CC3)cc2n1 | 97.39%
78 | CCc1nc(C)c(C(=O)N2CCCN(Cc3cnn(C)c3)CC2)s1 | -6.859%

Row | Compound | Percent Effect
79 | Cc1ccc(Oc2nccnc2C2CCN(C(=O)C(C)(C)N)CC2)cc1 | 108.2%
80 | COc1ccc2c(c1)CCCN2C(=O)CN1CCOC(C)C1 (stereo unspecified) | -7.941%
81 | COc1ccccc1-c1ncc(CN2CCCC(CCC(N)=O)C2)s1 (stereo unspecified) | 16.75%
82 | CCOC(=O)c1coc(N2CCN(Cc3cccc(OC)c3)C(=O)C2)n1 | -20.43%
83 | Cc1ccc(CN2CCc3onc(C(=O)N4CCCC4)c3C2)o1.O=C(O)C(F)(F)F | 105.8%
84 | O=C(N[C@@H]1CN(c2ncccn2)[C@@H]2CCCO[C@@H]21)c1cnccn1 | -12.54%
85 | Nc1ccnc(-c2cc(NC3CCNCC3)nc3[nH]ccc23)c1 | 10.25%
86 | CC(=O)NC1(C(=O)N(C)Cc2c(C)noc2C)CCCCC1 | -7.535%
87 | Cc1ccc(C(=O)N2CCCC2c2nnc3n2CCCCC3)o1 (stereo unspecified) | -4.034%
88 | Cc1ncc(-c2ccnc(N3CC[C@H](O)C3)n2)c(-c2cccnc2)n1 | 109%
89 | CCN(C(=O)CN(Cc1cccc(O)c1)C1CCC(O)CC1)C1CC1 (stereo unspecified) | 5.971%
90 | CN(C)C(=O)CO[C@H]1CO[C@@]2(CCN(S(C)(=O)=O)C2)C1 | -10.41%
91 | CCOc1ccc(CN(CCOC)C(=O)c2ccncc2Cl)cc1 | 0.1724%
92 | Fc1cnc(N2CCCC3(CN(Cc4ccccc4)CCO3)C2)nc1.O=C(O)C(F)(F)F (stereo unspecified) | 8.099%
93 | O=C(Nc1nncs1)N(Cc1cccc(O)c1)C1CC1 | -1.611%
94 | CNC(=O)NCC(CO)Cc1cccc(OC(F)(F)F)c1 (stereo unspecified) | 137.5%
95 | CCOc1ccccc1OC1CCN(Cc2ccn(C)c(=O)c2)CC1 | 96.61%
96 | N#Cc1cccc(CN2C[C@@H](F)[C@@H](OCc3nc4cnccc4[nH]3)C2)c1 | -8.923%
97 | Cn1cc(CN2CCCC3(CCN(C(=O)c4ccccn4)C3)C2)cn1.O=C(O)C(F)(F)F.O=C(O)C(F)(F)F.O=C(O)C(F)(F)F (stereo unspecified) | 5.668%
98 | COc1cccc2c1OCC(C(=O)NCc1nc3c(s1)CCCC3)C2 (stereo unspecified) | -11.26%
99 | CN1CCN(Cc2cn3c(n2)CN(Cc2ccc(F)cc2)CC3)CC1.O=C(O)C(F)(F)F.O=C(O)C(F)(F)F.O=C(O)C(F)(F)F | 107.8%
100 | CC(C)c1cccc(-n2cc(O)c(C(=O)O)n2)c1 | 39.26%
101 | CN1CCOC[C@H]1c1nc(-c2ccncc2)c[nH]1 | -4.576%
